Among the data in the supplement of paper PMC8047044 are neurite formation score values, retold here.

This assay has as its system Neuro-2a. Nature of the assay: neurite formation score, plate-normalized to DMSO control mean 5.04 (score (0-8 scale)); higher = more or longer neurites. The settings on record: 0.1 µM. The protocol:
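Neuro-2a mouse neuroblastoma cells in PLL-coated 96-well plates were pre-treated for 1 h in DMEM(+) with each kinase inhibitor at 0.1 µM, then switched to serum-free DMEM(-) with inhibitor to induce neurite outgrowth and fixed about 2-3 h later. Three blinded observers scored neurite formation from 0 (no neurites) to 8 (long neurites on almost all cells).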
As for `COc1ccc(CNC(=O)Nc2ncc([N+](=O)[O-])s2)cc1`, the neurite formation score was found to be 4.71.
The figure for `O=C(O)CCC(=O)Nc1ccc(Br)cn1` [Bikinin] is 1.42.
The figure for `CN1CCN(c2nc(C3=C(c4c[nH]c5ccccc45)C(=O)NC3=O)c3ccccc3n2)CC1` [Sotrastaurin (AEB071)] is 4.92.
`Cc1ncc(CCCN(C)C)cc1Nc1ncc2c(n1)-c1ccc(C(F)(F)F)cc1NC(=S)C2` displayed a neurite formation score of 4.92.
Turning to `CNc1nc(-c2ccc3c(N)n[nH]c3c2)cc(N2C[C@@H](C(=O)NC3CCCCC3)CC[C@H]2C)n1`, the neurite formation score is 1.42.
The result for `N#Cc1c(O)c2c(-c3ccc(-c4ccccc4O)cc3)csc2[nH]c1=O` reads 5.58; that for `CCCCCCCCCCCCCCCCCCOP(=O)([O-])OC1CC[N+](C)(C)CC1` [Perifosine], 4.88.
The figure for `COc1cc2ncnc(Nc3cccc(Cl)c3)c2cc1OC` is 5.54; for `O=[N+]([O-])c1ccc(-c2nc(-c3ccc(F)cc3)c(-c3ccncc3)[nH]2)cc1` it is 4.25; for `Nc1nc(Nc2ccc(S(N)(=O)=O)cc2)nn1C(=O)c1c(F)cccc1F` it is 5.58.
The figure for `O=C(NC[C@H](O)CO)c1ccncc1Nc1ccc(I)cc1F` is 5.54.
Compound `Cc1ccc(NC(=O)c2cccc(N(C)C)c2)cc1NC(=O)c1ccc(O)cc1` came in with a neurite formation score of 4.58.
The result for `O=C1NC(=O)C(=Cc2ccc(-c3ccc(F)cc3)o2)S1` (stereo in doubt) reads 3.08; that for `Nc1nc(N)c(N=O)c(OCC2CCCCC2)n1`, 4.71.
The result for `CCOc1cc(N2CCC(O)CC2)ccc1Nc1ncc2c(n1)N(C)c1ccccc1C(=O)N2C` reads 4.92; that for `Oc1ccc(-c2nc(-c3ccc(F)cc3)c(-c3ccncc3)[nH]2)cc1`, 4.71; that for `CC(C)c1cc(CNc2nc(Nc3cc(C4CC4)[nH]n3)cc(N3CCN(C)CC3)n2)on1`, 4.92.
`Nc1nccc(Oc2ccc(NC(=O)c3c[nH]cc(-c4ccc(F)cc4)c3=O)cc2F)c1Cl`: the neurite formation score was 4.92.
The result for `Cc1nc(NC(=O)N2CCC[C@H]2C(N)=O)sc1-c1csc(C(C)(C)C)n1` reads 5.21; that for `Cc1cccc(CC(=O)N2CCc3c2ccc(-c2cn(C)c4ncnc(N)c24)c3F)n1`, 4.42.
The result for `COc1cc(C(=O)NC2CCN(C)CC2)ccc1Nc1ncc2c(n1)N(C1CCCC1)CC(F)(F)C(=O)N2C` reads 4.25.
In turn, `C=CC(=O)Nc1cc(Nc2nccc(-c3cn(C)c4ccccc34)n2)c(OC)cc1N(C)CCN(C)C` displayed a neurite formation score of 3.76.
`Nc1cccc(S(=O)(=O)N2CCCN(S(=O)(=O)c3ccc4c(c3)OCCO4)CC2)c1` gave a neurite formation score of 4.09.
The compound `NC(=O)Nc1cc(-c2cccc(F)c2)sc1C(=O)N[C@H]1CCCNC1` registered a neurite formation score of 4.21.
The figure for `CN(C)C1CCN(C(=O)c2ccc(NC(=O)Nc3ccc(-c4nc(N5CCOCC5)nc(N5CCOCC5)n4)cc3)cc2)CC1` is 3.09; for `CNC(=O)c1cc(Oc2ccc3nc(N[C@@H]4CCCC[C@H]4O)sc3c2)ccn1` it is 4.75; for `O=C1NC(=O)[C@@H](c2cn3c4c(cccc24)CCC3)[C@@H]1c1c[nH]c2ccccc12` [Tivantinib (ARQ 197)] it is 0.876.
Consider `CCN(CC)CCNC(=O)c1c(C)[nH]c(/C=C2\C(=O)Nc3ccc(F)cc32)c1C` [Sunitinib], for which the neurite formation score was 5.58.
The result for `O=c1c(-c2ccc(O)cc2)coc2cc(O)cc(O)c12` [Genistein] reads 3.38.
The figure for `CCOc1cc2ncc(C#N)c(Nc3ccc(OCc4ccccn4)c(Cl)c3)c2cc1NC(=O)/C=C/CN(C)C` [Neratinib (HKI-272)] is 5.09; for `CCN1C(=CC(C)=O)Sc2ccc(OC)cc21` it is 4.92; for `FC(F)(F)c1ccc(/C=C/c2nc(COc3ccc(CCCCn4ccnn4)cc3)co2)cc1` [Mubritinib (TAK 165)] it is 4.76.
The result for `O=C(Nc1cc(C(F)(F)F)cc(C(F)(F)F)c1)c1cc(Cl)ccc1O` reads 4.76.
As for `O=C(NC1CCNCC1)c1n[nH]cc1NC(=O)c1c(Cl)cccc1Cl`, the neurite formation score was found to be 5.88.
The figure for `C#Cc1cccc(Nc2ncnc3cc(OC)c(OCCCCCCC(=O)NO)cc23)c1` is 4.25; for `COc1cc(Nc2ncc3c(n2)-c2ccc(Cl)cc2C(c2c(F)cccc2OC)=NC3)ccc1C(=O)O` [MLN8237 (Alisertib)] it is 4.58.
The result for `C[C@@H](Oc1ccc2[nH]nc(/C=C/c3cnn(CCO)c3)c2c1)c1c(Cl)cncc1Cl` reads 4.92; that for `O=C1NCCCc2c1oc1ccc(O)cc21`, 4.58.
The figure for `O=C(Nc1ccc(-c2ccnc(Nc3ccc(N4CCOCC4)cc3)n2)cc1)C1CCCN1` (centres undefined) is 4.92.
